# Results filed as inconclusive are left out. A number with no mark means an inactive call. Active and inactive are the calls of the source. Calls follow the shape of the dose curve; as a rule, active = well fitted inhibition curve with a large enough effect; inconclusive = small, poorly fitted or top-dose-only effect; inactive = flat fitted curve, though single readings scatter.
# Assay: CHOP2 Reporter Counterscreen Assay for Inhibitors of Ubiquitin-specific Protease USP2a;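 also: activated enterokinase alone at 50 pM in a cell-free format rather than USP2a or CHOP2; nearly all actives have a fitted effect of over 55% in size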
# Details: purified enterokinase, fluorogenic substrate, 485/531 nm; series mostly up to 38.3 µM; activity change, negative = inhibition: at the top concentration
# Summary of the method: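 Fluorescence (485/531 nm) read 10 min after adding 25nM reporter substrate to 50 pM activated EK preincubated 30 min RT with compound; Tris pH 8.0/CaCl2/CHAPS buffer. Data normalized to buffer-alone inhibition; concentration-response curves fitted.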
# % is scaled to controls: 0 for no effect and ±100 for the full control effect; potency is read from the fitted curve at half-maximal effect.
SMILES,"activity change, negative = inhibition [%]",Potency
O=C(O)CCn1c(C2CCCCC2)nc2ccccc21,-2.37,–
O=C(CSc1nc(O)cc(=O)n1-c1ccccc1)NC1CCCCC1,-0.765,–
O=C(O)c1cccc(S(=O)(=O)NNc2ccccc2C(F)(F)F)c1,-1.31,–
Cc1n[nH]c(C)c1S(=O)(=O)N1CCCC(C(=O)NC2CCCc3ccccc32)C1 (stereo not given),0.0618,–
Oc1ccc(/C=N/NC(=S)N/N=C/c2ccc(O)cc2)cc1,6.72,–
O=C(C1CCCN(S(=O)(=O)c2cccc3cccnc23)C1)N1CCN(c2ccccc2F)CC1 (stereo not given),-2.24,–
COc1cccc(-c2csc3nnc(SCC(=O)NCc4cccs4)n23)c1,-1.81,–
CCCCCCCCCCCCCCCC[N+](C)(C)CCN(Cc1ccc(OC)cc1)c1ncccn1,–,10 µM (active)
C#CCOCCOCCOCCNc1nc(N2CCN(C(=O)CCCCCCCCCCNC(=O)[C@H]([C@@H](C)CC)n3cc(CCCCCN)nn3)CC2)nc(N2CCN(C(=O)CCCCCCCCCCNC(=O)[C@H](CCCCN)n3cc(CCCC(=O)O)nn3)CC2)n1,–,7.94 µM (active)
Cc1ccc(C(=O)CSc2nnc(CNc3nc(-c4ccccc4)cs3)n2C)cc1,-7.24,–
COc1ccccc1C1NC(c2ccccc2OC)C(C)C(=O)C1C (stereo not given),3.82,–
N#CNC(=Nc1cccc(F)c1)SCc1cccc(F)c1,4.07,–
Cc1ccc(C(=O)N(c2c(C)n(C)n(-c3ccccc3)c2=O)C(C)C)cc1,-2.46,–
CCn1c(COc2ccc(C)cc2)nnc1SCC(=O)Nc1ccc2c(c1)OCCO2,0.498,–
N#Cc1c(-c2cccs2)nc(SCc2ccc(Cl)cc2)[nH]c1=O,-21.8,–
O=C(NC1CCCC1)C1C2C=CC(C2)C1C(=O)N1CCOCC1 (stereo not given),4.28,–
CCC(CO)Oc1cc(NCc2cccc(C)c2)c2ncn(C(C)C)c2c1 (stereo not given),0.286,–
CCNc1sc(C(=O)c2cccs2)c(N)c1-c1nc2ccccc2s1,2.16,–
O=C(CN1CCOCC1)Nc1ccc(C2CCCCC2)cc1,-0.907,–
Cc1ccc(C(C(=O)NC2CCCC2)N2CCc3ccccc32)cc1 (stereo not given),3.43,–

SMILES,"activity change, negative = inhibition [%]",Potency
COc1ccc(CCn2c(O)cc3nn(-c4nc5ccccc5s4)c(=O)c-3c2C)cc1,–,11.2 µM (active)
CC(C)(C)C1C=C(Sc2ccccc2)C(=O)O1 (stereo not given),2.04,–
CNc1nc(OCCNC(=O)Nc2ccccc2)nc(N2CCOCC2)n1,2.14,–
CCCc1nc(SCC(N)=O)[nH]c(=O)c1CC,0.215,–
CC1CCCC(NC(=O)C2N(CCCN3CCCC3)C(=O)C3C(C(=O)Nc4ccc(Cl)cc4)C4C=CC32O4)C1C (stereo not given),-2.85,–
Nc1cc(=O)[nH]c(SCc2cccc(Cl)c2)n1,6.13,–
CCOC(=O)N1CCN(C(=O)c2cc3c(ccc4ccccc43)oc2=O)CC1,-1.78,–
CCC(C)(C)n1nnnc1C(c1ccc(C)cc1)N1CCCC1 (stereo not given),0.491,–
CC1(C)CC(=O)C2=C(C1)Oc1ncn(CCCO)c(=N)c1C2c1ccccc1 (stereo not given),-1.64,–
CCC(C(=O)Nc1nnc(-c2ccco2)s1)c1ccccc1 (stereo not given),4.66,–
COc1cccc(C(=O)NC(C)c2ccc(-c3ccccc3)cc2)c1OC (stereo not given),-5.34,–
O=C(OCC(=O)N1CCCCC1)c1cc2ccccc2cc1O,0.355,–
CCOc1ccc2[nH]c(=O)c(CN(Cc3nnnn3Cc3ccco3)C3CCCCC3)cc2c1,-8.56,–
Cc1ccc2[nH]c3c(c2c1)CN(C(=O)CN1CCSCC1)CC3,13.7,–
O=C(COc1ccccc1)N1CCN(C(=O)Cc2ccccc2)CC1,1.53,–
O=C(Nc1nc(-c2ccco2)c(-c2ccco2)s1)C1CC(=O)N(c2ccc3c(c2)OCCO3)C1 (stereo not given),–,4.47 µM (active)
COC(=O)C1CCN(C(=O)COC(=O)CC(NC(N)=O)c2ccc(Cl)cc2)CC1 (stereo not given),2.03,–
CCOC(=O)c1c(C)[nH]c(C(=O)COC(=O)CSC)c1C,1.66,–
CCCC(=O)Nc1ccc(N2CCN(C(=O)c3cc4ccccc4o3)CC2)cc1,5.53,–
C#CCOCCOCCOCCNc1nc(N2CCN(C(=O)CCCCCCCCCCNC(=O)Cn3cc(CCCCCN)nn3)CC2)nc(N2CCN(C(=O)CCCCCCCCCCNC(=O)[C@H]([C@@H](C)CC)n3cc(CCCCCN)nn3)CC2)n1,–,5.62 µM (active)
